# Compound activity: PubChem BioAssay, several laboratories
# sEH act: increases human soluble epoxide hydrolase activity; P34913; purified human sEH enzymatic activity, activator screen; activation, % at 2 µM; 91,000 compounds, 0.04% hits; AID 717; in the data active means activation above about 37%
# Cav3 T inh: blocks human Cav3.2 T-type calcium channel; Cav3.2-expressing cells, Fluo-4 calcium fluorescence FDSS; hits give low values; 100,000 compounds, 4% hits; O95180; AID 449739; B-score at 10 µM;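 active means single-dose well whose peak fluorescence ratio is a statistical outlier from its plate by either plate-standardised score or position-corrected B-score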
# IL1B cytotox: HUVEC cytotoxicity counter-screen, IL-1B stimulated. cell count reduction, % at 2 µM. HUVEC cell count loss, Hoechst imaging. 94,000 compounds, 0.41% hits. AID 845;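 active means cell count reduction more than 3 SD above the screen-wide mean, cut at about 70% in these data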;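 further: normalized per plate to untreated control cells as the no-loss baseline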
# IL1B NFkB inh: blocks IL-1B driven NFkB nuclear translocation in HUVEC cells; HUVEC IL-1B NFkB p65 nuclear translocation imaging; inhibition, % at 2 µM; 94,000 compounds, 0.43% hits;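 active means inhibition above about 30% together with a positive call from visual inspection of the well image, limit read from the data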;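 further: nuclear over cytoplasmic p65 intensity ratio measured by imaging; 0% = IL-1B stimulated DMSO wells and 100% = unstimulated DMSO wells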
# NFkB transloc pot: enhances IL-1B driven NFkB nuclear translocation; 94,000 compounds, 0.3% hits; HUVEC IL-1B NFkB p65 nuclear translocation imaging; activation, % at 2 µM;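 active means activation above 40%, about the mean plus 3 SD, also judged a hit on visual image review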;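 further: percent activation is computed from the nuclear over cytoplasmic p65 intensity ratio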
# sEH inhibitor: blocks human soluble epoxide hydrolase activity; inhibition, % at 2 µM; 91,000 compounds, 0.34% hits; recombinant human sEH enzymatic activity assay; P34913; AID 707; in the data active means inhibition above about 80%
# Numbers without * were called inactive; ? = inconclusive; / = not tested or not shown. An excerpt weighted towards active compounds, which were near 4.6% of everything screened.
SMILES,sEH act,Cav3 T inh,IL1B cytotox,IL1B NFkB inh,NFkB transloc pot,sEH inhibitor
CCOc1ccccc1C(=O)Nc1cc(C(=O)NCCc2ccccc2)ccc1Cl,-36.8,-0.142,-58.9,-10.5,10.5,37.3
Cc1cc(F)c(F)c(C(=O)N2CCOCC2)c1,6.5,0.277,37.1,-4.1,4.1,-5.0
CC(C)C(=O)Nc1nc2c(ncn2C2CC(O)C(CO)O2)c(=O)[nH]1 (centres undefined),16.3,1.37,-1.4,-13.4,13.4,-17.8
Cc1ccc(-c2noc(CN(C(=O)CCCCCN3C(=O)c4ccccc4C3=O)C(C)C)n2)cc1,5.8,-4.85*,-7.9,-2.8,2.8,-6.2
CCCCn1c(CCC)nc([N+](=O)[O-])c1Sc1ccc(Cl)cn1,6.5,-9.04*,-11.3,-16.8,16.8,-6.4
COc1ccc([N+](=O)[O-])cc1NC(=O)CC(C)c1ccccc1 (centres undefined),-6.5,-3.41,-30.3,3.5,-3.5,8.7
COc1cccc(CNc2cc(CSc3ccc(Cl)cc3)nc(C)n2)c1,-7.2,-8.23*,-6.6,-13.5,13.5,5.9
CCc1c(C(=O)N2CCOCC2)csc1C,8.2,0.031,91.2*,97.8*,-97.8,-6.8
CCOC(=O)Cc1c(C)nc2c(-c3cccc(Br)c3)c[nH]n2c1=O,/,-5.84*,/,/,/,/
CCc1nnc(NC(=O)CSc2nnc(CNc3cccc(Cl)c3)n2CC)s1,11.2,-1.49,9.7,11.7,-11.7,-14.5
Cc1ccc(-n2c(Cc3cccs3)nnc2SCC(=O)Nc2ccc(F)c(F)c2)cc1,-8.3,-1.49,-45.6,-18.5,18.5,10.0
O=C(Nc1ccccc1)/C(=C/c1ccccc1)c1ccccc1,17.3,-2.37,32.7,-3.7,3.7,-20.2
COC(=O)c1cc(=O)n(CCc2ccccc2F)c(=Nc2ccc(F)c(Cl)c2)s1,-12.2,-3.54*,5.7,8.8,-8.8,12.7
O=C(/C=C/c1cc([N+](=O)[O-])ccc1OC(F)F)NCc1ccc(Cl)cc1,-16.8,-2.39,1.0,-27.7,27.7,15.3
CCn1c(CNc2ccc(Cl)cc2)nnc1SCc1ccc(Cl)cc1,14.5,-3.47*,34.0,8.4,-8.4,-11.4
O=C(CNCC1CCCCC1)Nc1ccccc1N1CCCCC1,1.6,-7.13*,-10.2,-9.3,9.3,0.1
CCN(CC)C(=O)C1CCCN(c2ccc([N+](=O)[O-])cc2/C=N/NC(=O)c2cccc(Br)c2)C1 (centres undefined),-5.8,-7.15*,8.5,-1.6,1.6,8.3
CC(=O)OCc1c(C(F)(F)F)nn(C)c1Oc1cccc(C(F)(F)F)c1,-2.4,-4.22*,-1.3,-11.8,11.8,4.4
Cc1ccc(-c2nc(CSCC(=O)N3CCOCC3)c(C)o2)cc1,4.1,0.231,-13.2,-1.2,1.2,-3.5
CCOC(=O)c1oc2cccc(O)c2c1CN1CCOCC1,4.3,0.38,7.6,-2.1,2.1,-1.2
O=S(=O)(N/N=C/c1ccc2c(c1)OCCO2)c1ccc(Cl)cc1,-2.1,-1.51,-40.3,-3.2,3.2,4.4
Nc1nc(-c2ccccc2)cn1N,10.8,-0.469,11.4,-4.4,4.4,-9.8
COCCn1c(SCc2ccc(C(=O)OC)o2)nc2cc(Cl)ccc2c1=O,-4.3,-3.95*,8.4,2.6,-2.6,3.8
COc1cc(C(=O)Nc2cccc3cccnc23)cc(OC)c1OC,1.5,-0.248,-17.6,38.6*,-38.6,1.3
CCCCCCNS(=O)(=O)c1ccc(Cl)s1,3.4,-6.44*,-6.1,-18.6,18.6,-7.0
SMILES,sEH act,Cav3 T inh,IL1B cytotox,IL1B NFkB inh,NFkB transloc pot,sEH inhibitor
Cn1c(=O)cc(SCC(=O)NCc2ccco2)c2ccccc21,/,-0.205,-5.3,11.8,-11.8,/
O=C(Nc1ccc(Cl)c(C(F)(F)F)c1)C1CCCN(S(=O)(=O)c2cnc[nH]2)C1 (centres undefined),-92.0,0.542,-73.7,-13.9,13.9,91.8*
CCCCCCCCNC(C)C(O)c1ccc(SC(C)C)cc1 (centres undefined),/,-4.45*,/,/,/,/
COc1nc(N)c(S(=O)(=O)c2ccc(C)cc2)cc1C#N,-2.8,-0.163,-28.7,-2.7,2.7,4.5
OC(COc1ccc(OCc2ccccc2)cc1)CN1CCCCC1 (centres undefined),-48.2,0.201,3.6,-14.6,14.6,50.0
N#Cc1c(C(F)(F)F)cc(-c2cccc(Cl)c2)[nH]c1=O,/,-2.73*,/,/,/,/
CCN(CC)S(=O)(=O)c1cccc(C(=O)Nc2cccnc2)c1,-16.3,0.231,-30.8,11.6,-11.6,18.8
COc1ccc(-n2c(Cc3cccn3C)nnc2SCC(=O)Nc2ccccc2)cc1,-4.5,-12.9*,-52.7,12.0,-12.0,3.6
Cc1cc(C)c(NC(=O)/C(=C/c2ccco2)c2ccccc2)c(C)c1,11.5,-2.74,-9.0,-1.0,1.0,-8.5
Cn1c(=O)c(C(=O)CN2CCCc3ccccc32)c(N)n(Cc2ccccc2)c1=O,/,-4.14*,/,/,/,/
CCOC(=O)c1ccc(NC(=O)COc2ccc(S(=O)(=O)NC(C)CC)cc2)cc1 (centres undefined),-16.4,0.64,-9.4,-8.6,8.6,18.8
CC(CC(=O)Nc1ccc(Cl)c([N+](=O)[O-])c1)c1ccccc1 (centres undefined),-8.3,-8.7*,-24.4,-12.0,12.0,10.4
CCOc1ccccc1NC(=O)CN(C)S(=O)(=O)c1cccc2nsnc12,9.6,-0.0215,8.6,-7.2,7.2,-10.4
Cc1ccc(S(=O)(=O)Nc2nc3ccccc3nc2N2CCN(c3ccccc3F)CC2)cc1,19.4,-3.59*,4.3,-12.2,12.2,-15.7
COc1ccc(NC2c3ncccc3C(=O)N2Cc2ccccc2)c(OC)c1 (centres undefined),-2.1,0.153,90.1*,-15.7,15.7,5.2
Cc1cc(NC(=O)CCCSc2nc(-c3ccco3)cc(C(F)(F)F)n2)n(-c2ccccc2)n1,4.6,-4.3*,-19.4,-43.8,?,1.1
O=C(c1ccc2c(c1)OCCO2)C1CCN(C(=O)c2ccc(F)c(F)c2)CC1,-3.1,-3.87*,-15.8,3.8,-3.8,2.5
CCN(CC)S(=O)(=O)c1ccc(-c2nnc3sc4cccc(C)c4n23)cc1,-8.2,1.83,-9.5,6.0,-6.0,11.4
COCCOC(=O)c1c(C)oc2ccc(NS(=O)(=O)c3ccccc3)cc12,-3.3,-2.81,4.3,-2.1,2.1,2.0
N#Cc1cccc(C(c2nnnn2CCc2ccccc2)N2CCN(C3CCCCC3)CC2)c1 (centres undefined),1.6,1.2,-2.5,-2.7,2.7,-0.3
Cc1nc2ncnn2c(C)c1CCC(=O)Nc1csc(N)n1,18.0,0.229,3.0,-21.6,21.6,-14.8
O=C(NCCc1ccc(F)cc1)c1cccs1,-7.6,0.917,-27.4,-16.1,16.1,10.5
COc1ccc(C(=O)N(Cc2ccco2)Cc2cccs2)c(O)c1,10.4,-4.84*,6.2,-27.1,27.1,-12.8
